In PubChem BioAssay (NCATS):
Inconclusive results are not listed. Entries that show only a call come without a potency. Active and inactive are the calls of the source. Calls come from the whole dose curve; as a rule, active = well fitted inhibition curve with a large enough effect; inconclusive = small, poorly fitted or top-dose-only effect; inactive = no such curve, though single readings can be large or run the other way.

Target: Retinaldehyde dehydrogenase 3 (Homo sapiens) (UniProt P47895)
Experiment: qHTS for Inhibitors of the Aldehyde Dehydrogenase Family (ALDH1A3) Confirmatory screens (AID 2061311); note: nearly all actives have a fitted effect of over 60% in size
Details: ALDH inhibition qHTS; series mostly up to 46 µM
Potency is the fitted concentration of half-maximal effect.

| SMILES | Potency |
| --- | --- |
| OC[C@H]1O[C@@H](Oc2ccc(O)c3cccc(O)c23)[C@H](O)[C@@H](O)[C@@H]1O | 0.985 µM (active) |
| CN(C)c1ccc(NC(=O)NS(=O)(=O)c2ccc(Cl)cc2)cc1 | 2.83 µM (active) |
| COc1c(C(C)C)c(O)c(O)c2c1C(OC)[C@H]1OC(=O)[C@@]23CCCC(C)(C)[C@H]13 (some centres not stated) | 6.97 µM (active) |
| CO[C@]1(NC(=O)CSC(F)F)C(=O)N2C(C(=O)O)=C(CSc3nnnn3CCO)CO[C@H]21 | inactive |
| CC(C)c1ccc2c(c1)CCC1[C@](C)(C(=O)O)CCC[C@]21C (some centres not stated) | inactive |
| Oc1ccc(O)cc1 | 4.49 µM (active) |
| O=C(/C=C/c1ccc(O)c(O)c1)O[C@@H]1[C@@H](O)[C@H](OC2CCCCC2O)O[C@H](CO)[C@H]1O (some centres not stated) | 5.51 µM (active) |

Target: Retinaldehyde dehydrogenase 3 (Homo sapiens) (UniProt P47895)
Experiment: qHTS for Inhibitors of the Aldehyde Dehydrogenase Family (ALDH1A3) Validation screen (AID 2061312); note: nearly all actives have a fitted effect of over 45% in size
Details: ALDH1A3 enzyme inhibition qHTS validation, fluorescence; series mostly up to 84.7 µM

| SMILES | Potency |
| --- | --- |
| COc1cc2c(cc1NS(=O)(=O)c1ccc(Br)cc1C)n(C)c(=O)n2C | 31.6 µM (active) |
| CCOC(=O)N1CCC(CN(Cc2ccc(Cl)cc2)Cc2ccc([N+](=O)[O-])s2)C1 (configuration not stated) | 10 µM (active) |
| Oc1ccc(O)cc1 | 0.794 µM (active) |

Target: Retinal dehydrogenase 2 (Homo sapiens) (UniProt O94788)
Experiment: qHTS for Inhibitors of the Aldehyde Dehydrogenase Family (ALDH1A2) Confirmation screens (AID 2061314); note: nearly all actives have a fitted effect of over 65% in size
Details: ALDH1A2 enzyme inhibition qHTS confirmation; series mostly up to 45.9 µM

| SMILES | Potency |
| --- | --- |
| OC[C@H]1O[C@@H](Oc2ccc(O)c3cccc(O)c23)[C@H](O)[C@@H](O)[C@@H]1O | 2.47 µM (active) |
| COc1cc2c(cc1NS(=O)(=O)c1ccc(Br)cc1C)n(C)c(=O)n2C | 20.1 µM (active) |
| CN(C)c1ccc(NC(=O)NS(=O)(=O)c2ccc(Cl)cc2)cc1 | 10.1 µM (active) |
| CCOC(=O)N1CCC(CN(Cc2ccc(Cl)cc2)Cc2ccc([N+](=O)[O-])s2)C1 (configuration not stated) | inactive |
| COc1c(C(C)C)c(O)c(O)c2c1C(OC)[C@H]1OC(=O)[C@@]23CCCC(C)(C)[C@H]13 (some centres not stated) | 15.6 µM (active) |
| CO[C@]1(NC(=O)CSC(F)F)C(=O)N2C(C(=O)O)=C(CSc3nnnn3CCO)CO[C@H]21 | inactive |
| O=C(NNc1ccccc1)c1ccncc1 | inactive |
| O=C(/C=C/c1ccc(O)c(O)c1)O[C@@H]1[C@@H](O)[C@H](OC2CCCCC2O)O[C@H](CO)[C@H]1O (some centres not stated) | inactive |

Target: Retinaldehyde dehydrogenase 3 (Homo sapiens) (UniProt P47895)
Experiment: qHTS for Inhibitors of the Aldehyde Dehydrogenase Family (ALDH1A3) Primary screen (AID 2061315)
Details: ALDH inhibition qHTS; series mostly up to 56 µM

| SMILES | Potency |
| --- | --- |
| Cc1cc(C)c2c(N)c(C(=O)NCc3ccc(Cl)cc3)sc2n1 | inactive |
| OC[C@H]1O[C@@H](Oc2ccc(O)c3cccc(O)c23)[C@H](O)[C@@H](O)[C@@H]1O | 1.78 µM (active) |
| O=C(Nc1ccc(S(=O)(=O)C(F)(F)F)cc1)C1=CCN(c2ncccc2C(F)(F)F)CC1 | inactive |
| CCOC(=O)N1CCC(CN(Cc2ccc(Cl)cc2)Cc2ccc([N+](=O)[O-])s2)C1 (configuration not stated) | inactive |
| COc1c(C(C)C)c(O)c(O)c2c1C(OC)[C@H]1OC(=O)[C@@]23CCCC(C)(C)[C@H]13 (some centres not stated) | 2.82 µM (active) |
| CO[C@]1(NC(=O)CSC(F)F)C(=O)N2C(C(=O)O)=C(CSc3nnnn3CCO)CO[C@H]21 | inactive |
| COC(CCc1ccc(O)cc1)CC(=O)CCc1ccc(O)cc1 (configuration not stated) | inactive |
| CC(C)c1ccc2c(c1)CCC1[C@](C)(C(=O)O)CCC[C@]21C (some centres not stated) | inactive |
| Cn1c(N2CCCCS2(=O)=O)nc(C(=O)NCc2ccc(F)cc2)c(O)c1=O | inactive |
| OCC1OC(Oc2cc(O)cc(/C=C/c3ccc(OC4OC(CO)C(O)C(O)C4O)cc3O)c2)C(O)C(O)C1O (configuration not stated) | 4.47 µM (active) |
| O=C(O)c1cc(-c2c(-c3ccccc3)nn3ccccc23)n[nH]c1=O | inactive |
| Cc1c(Cc2ccc3ccccc3n2)c2cc(F)ccc2n1CC(=O)O | inactive |
| CC1=CCC2C(C)(CO)CCCC2(CO)C1CO (configuration not stated) | inactive |
| O=C(/C=C/c1ccc(O)c(O)c1)O[C@@H]1[C@@H](O)[C@H](OC2CCCCC2O)O[C@H](CO)[C@H]1O (some centres not stated) | 3.98 µM (active) |

Target: Aldehyde dehydrogenase 1A1 (Homo sapiens) (UniProt P00352)
Experiment: qHTS for Inhibitors of the Aldehyde Dehydrogenase Family (ALDH1A1) Confirmatory screens (AID 2061316); note: nearly all actives have a fitted effect of over 65% in size
Details: ALDH inhibition qHTS; series mostly up to 47.3 µM

| SMILES | Potency |
| --- | --- |
| Cc1cc(C)c2c(N)c(C(=O)NCc3ccc(Cl)cc3)sc2n1 | 14.2 µM (active) |
| COc1cc2c(cc1NS(=O)(=O)c1ccc(Br)cc1C)n(C)c(=O)n2C | inactive |
| CN(C)c1ccc(NC(=O)NS(=O)(=O)c2ccc(Cl)cc2)cc1 | 7.98 µM (active) |
| CO[C@]1(NC(=O)CSC(F)F)C(=O)N2C(C(=O)O)=C(CSc3nnnn3CCO)CO[C@H]21 | 14.2 µM (active) |
| COC(CCc1ccc(O)cc1)CC(=O)CCc1ccc(O)cc1 (configuration not stated) | inactive |
| CC(C)c1ccc2c(c1)CCC1[C@](C)(C(=O)O)CCC[C@]21C (some centres not stated) | inactive |
| O=C(NNc1ccccc1)c1ccncc1 | inactive |
| Cn1c(N2CCCCS2(=O)=O)nc(C(=O)NCc2ccc(F)cc2)c(O)c1=O | inactive |
| Oc1ccc(O)cc1 | 11.3 µM (active) |
| CC(NC(=O)CC(=O)O)c1nc2ccccc2c(=O)[nH]1 (configuration not stated) | 1.27 µM (active) |
